PMC10726135, “HNF4α isoforms regulate the circadian balance between carbohydrate and lipid metabolism in the liver”
In all, about 18,000 sequences were measured (“log2 normalized intensity”: median about 0.36, highest 2% from about 7.3 on). What follows is part of a selection rich in the highest values, with near analogues and random picks from the rest.

Each sequence was assayed against T1, HNF4alpha8 (COS-7 nuclear extract) (Homo sapiens, UniProt P41235-5 1-452) (assay: protein-binding microarray; COS-7 nuclear extract on double-stranded Agilent 4x180k PBM; binding buffer, salt, pH and temperature not given in the material; high values mean tight binding). Details: chain copies: 2; label: 3' end of strand 1 on the slide; dsDNA, one strand shown.
T1 sequence: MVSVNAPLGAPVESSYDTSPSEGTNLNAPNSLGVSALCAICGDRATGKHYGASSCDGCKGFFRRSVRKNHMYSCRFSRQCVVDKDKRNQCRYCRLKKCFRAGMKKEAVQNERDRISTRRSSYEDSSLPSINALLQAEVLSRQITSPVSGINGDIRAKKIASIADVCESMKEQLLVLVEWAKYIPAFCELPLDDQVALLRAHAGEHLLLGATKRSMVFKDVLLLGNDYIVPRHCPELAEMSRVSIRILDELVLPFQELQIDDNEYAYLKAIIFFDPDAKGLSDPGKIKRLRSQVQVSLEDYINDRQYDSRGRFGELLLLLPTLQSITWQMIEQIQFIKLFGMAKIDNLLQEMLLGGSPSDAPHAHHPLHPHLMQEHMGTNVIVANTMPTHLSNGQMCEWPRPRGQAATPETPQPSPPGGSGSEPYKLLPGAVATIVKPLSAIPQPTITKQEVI
How it was run: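 Binding signal was defined as the normalized, background-corrected gProcessedSignal reported by Agilent software. It came from nuclear extracts of COS-7 cells transiently transfected with a human HNF4α isoform expression vector, applied to a custom Agilent SurePrint G3 4x180k array. That array held ~44,000 test sequences in quadruplicate as double-stranded ~60-nt oligonucleotides, and bound HNF4α was imaged at 2-µm resolution on an Agilent G2565CA scanner.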
Sequence “GGGCGAGAGAGTTCTATGGGATGACCTTTGGCCTAGGGAGATTAGAGTATCGGTCGA” has a binding signal of 6.82 log2 normalized intensity.
“ATATAAAAACTAACCATACTGAGTGTTGGTGCCTAGGGAGATTAGAGTATCGGTCGA” gave a binding signal of -0.252 log2 normalized intensity.
Work on “AGGGATTTCAGTGCCCTCATAAGAGACTTTGCCTAGGGAGATTAGAGTATCGGTCGA” yielded a binding signal of 2.22 log2 normalized intensity.
“TGGTGCTATGTCCCTGACTGTGTGGCTTGCGCCTAGGGAGATTAGAGTATCGGTCGA” was tested, and the binding signal was 0.908 log2 normalized intensity.
“GGCTGATGACCTTTGACTGAGATGGGAGCAGCCTAGGGAGATTAGAGTATCGGTCGA” was tested, and the binding signal was 4.58 log2 normalized intensity.
Sequence “CACTGGCTCTGGGGTCAAAGTCCCCTGAGCGCCTAGGGAGATTAGAGTATCGGTCGA” has a binding signal of 7.66 log2 normalized intensity.
Sequence “AATCAACCTTTGATCGTTTGCATGCAGGGCGCCTAGGGAGATTAGAGTATCGGTCGA” has a binding signal of 3.98 log2 normalized intensity.
“TTGAAAGTTTGGTGGACTTTGGCCGTGAAGGCCTAGGGAGATTAGAGTATCGGTCGA” was tested, and the binding signal was 7.64 log2 normalized intensity.
With “CCTCCATTAACTAACCTTTGAACCAGATGGGCCTAGGGAGATTAGAGTATCGGTCGA” the binding signal was 5.69 log2 normalized intensity.
“GACATAACACAGGTGACCTTTGCTCCGGTTGCCTAGGGAGATTAGAGTATCGGTCGA” gave a binding signal of 7.92 log2 normalized intensity.
“AGATCCATTGCATGTGCATTTCACAATAGGGCCTAGGGAGATTAGAGTATCGGTCGA” showed a binding signal of 0.639 log2 normalized intensity.
In the case of “CCCCCTGTGATTACTTCCACTCTTGCAGATGCCTAGGGAGATTAGAGTATCGGTCGA”, the binding signal is reported as 0.911 log2 normalized intensity.
Sequence “AAGGGCTGAGGTTAAAGTCCACATTCTTTAGCCTAGGGAGATTAGAGTATCGGTCGA” has a binding signal of 6.82 log2 normalized intensity.
Sequence “TTCCAGGCTTGTACCTTGACCTTCTCTGTTGCCTAGGGAGATTAGAGTATCGGTCGA” has a binding signal of 6.19 log2 normalized intensity.
“AAATCATGGATCTGTGCTCAGATCCTGCTCGCCTAGGGAGATTAGAGTATCGGTCGA” showed a binding signal of -0.984 log2 normalized intensity.
Sequence “GAATGTTGAACCTTTCTTTGTCTTTGCAATGCCTAGGGAGATTAGAGTATCGGTCGA” has a binding signal of 1.98 log2 normalized intensity.
In the case of “AACCTTTGCCCCAGCTGTCACCCAGCCAGAGCCTAGGGAGATTAGAGTATCGGTCGA”, the binding signal is reported as 4.16 log2 normalized intensity.
“CCCTCAGAGCTCAGATGAACTTTGCCTTAGGCCTAGGGAGATTAGAGTATCGGTCGA” gave a binding signal of 6.28 log2 normalized intensity.
Work on “GGACTTGATCCATTCTACCCCTGTGGTTGAGCCTAGGGAGATTAGAGTATCGGTCGA” yielded a binding signal of 2.5 log2 normalized intensity.
With “CCCCCGCAACTATTTATGAGTCTTGGGAATGCCTAGGGAGATTAGAGTATCGGTCGA” the binding signal was 0.709 log2 normalized intensity.
“ACTTAAAAGAAGCTACTAGCAAATCTGCCCGCCTAGGGAGATTAGAGTATCGGTCGA” showed a binding signal of -0.288 log2 normalized intensity.
For “CCACACAGCACGTAATAGTTCATGAAATGGGCCTAGGGAGATTAGAGTATCGGTCGA”, the binding signal was 0.614 log2 normalized intensity.
“AGCAATCATATATGCATTTGTCTCAGGTGGGCCTAGGGAGATTAGAGTATCGGTCGA” gave a binding signal of 1.26 log2 normalized intensity.
For “CTATGGAACATGGACTTTGAACCTCTCTTCGCCTAGGGAGATTAGAGTATCGGTCGA”, the binding signal was 9.09 log2 normalized intensity.
For “TAAGATTCTGGTCAAAGGTCAATGAAGCTCGCCTAGGGAGATTAGAGTATCGGTCGA”, the binding signal was 6.64 log2 normalized intensity.
Sequence “AGCACCTGAAGAATTTGGACTTTGCACTAAGCCTAGGGAGATTAGAGTATCGGTCGA” has a binding signal of 9.19 log2 normalized intensity.
“ATTCCCTTTCTCCTCCCCTCCCCTCCCCCCGCCTAGGGAGATTAGAGTATCGGTCGA” showed a binding signal of 6.78 log2 normalized intensity.
“TTCCTGGCCTCTCTGCAAATTTGCCTTGTCGCCTAGGGAGATTAGAGTATCGGTCGA” was tested, and the binding signal was 0.448 log2 normalized intensity.
In the case of “TCCTAGACCTTTGACCTTTATACCTGTACGGCCTAGGGAGATTAGAGTATCGGTCGA”, the binding signal is reported as 6.76 log2 normalized intensity.
With “CCTTTGGACTGTGACCCCACCTCTCAGACAGCCTAGGGAGATTAGAGTATCGGTCGA” the binding signal was 5.4 log2 normalized intensity.
With “TTCCCTTGGAATGCCAGATGACCTTTGCCCGCCTAGGGAGATTAGAGTATCGGTCGA” the binding signal was 10.2 log2 normalized intensity.
With “AAATCCCCGCCTTTGACACAGGCGACCTTCGCCTAGGGAGATTAGAGTATCGGTCGA” the binding signal was 4.58 log2 normalized intensity.
Work on “CAAAGCATAGCAAGAGTGACCTTTGCTCCAGCCTAGGGAGATTAGAGTATCGGTCGA” yielded a binding signal of 9 log2 normalized intensity.
For “GGGGCGATGCTTCCAAAGTCCACAGTCCCCGCCTAGGGAGATTAGAGTATCGGTCGA”, the binding signal was 3.92 log2 normalized intensity.
“GGGGCAGAGTGAGCAGCACTTTTGGAGTTTGCCTAGGGAGATTAGAGTATCGGTCGA” was tested, and the binding signal was 2.17 log2 normalized intensity.
In the case of “AGATGGTCAAAGGTTGATGGTATGTTTCAGGCCTAGGGAGATTAGAGTATCGGTCGA”, the binding signal is reported as 3.86 log2 normalized intensity.
Work on “GCAAACCTGCCCTTTGCTCCAGAGGAAGATGCCTAGGGAGATTAGAGTATCGGTCGA” yielded a binding signal of 3.81 log2 normalized intensity.
“GAGAGTTTTCCTTGGCTGTGCTGCCCTTTGGCCTAGGGAGATTAGAGTATCGGTCGA” gave a binding signal of 4.01 log2 normalized intensity.
“CTGGAAATGTTTGTAGGGACTTTGACCCCTGCCTAGGGAGATTAGAGTATCGGTCGA” showed a binding signal of 10.4 log2 normalized intensity.
Work on “TACGTGACCTACTTAGTCTCCAGCCCCCAGGCCTAGGGAGATTAGAGTATCGGTCGA” yielded a binding signal of 4.08 log2 normalized intensity.
“ACCAGACTACCTCTTTAGGCTGGACTCTGAGCCTAGGGAGATTAGAGTATCGGTCGA” gave a binding signal of 4.7 log2 normalized intensity.
Sequence “GATTGGACTTTGGCCTGTGAATCCACATTCGCCTAGGGAGATTAGAGTATCGGTCGA” has a binding signal of 6.47 log2 normalized intensity.
